# Experimental data reported in PubChem BioAssay.
# Values without a mark were called inactive. Activity calls are given as the source filed them. How the calls were made is not given here.
# Molecular target: L-lactate dehydrogenase (Plasmodium falciparum (isolate CDC / Honduras)) (UniProt Q27743)
# Test: PfLDH activity inhibition – cell lysate, 3D7 strain, counter-screen for P. falciparum growth inhibition project (AID 2304);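 further: 0% = vehicle and 100% = reference inhibitor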
# Details: P. falciparum 3D7 crude extract, LDH APAD/NBT absorbance; at 2 µM; stronger effect = higher value
# Chain of L-lactate dehydrogenase (Plasmodium falciparum (isolate CDC / Honduras)) (Q27743 whole entry, looked up): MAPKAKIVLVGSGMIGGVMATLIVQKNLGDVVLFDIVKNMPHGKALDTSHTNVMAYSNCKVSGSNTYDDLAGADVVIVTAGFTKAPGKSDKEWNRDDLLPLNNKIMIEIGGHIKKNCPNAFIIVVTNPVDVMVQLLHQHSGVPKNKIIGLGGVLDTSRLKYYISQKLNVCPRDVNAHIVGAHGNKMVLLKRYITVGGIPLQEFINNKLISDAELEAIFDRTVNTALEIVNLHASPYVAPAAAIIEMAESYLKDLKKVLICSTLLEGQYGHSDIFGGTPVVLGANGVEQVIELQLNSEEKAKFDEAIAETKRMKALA
row,SMILES,inhibition
1,CS(=O)(=O)c1ccc(CCNCc2ccc(-c3ccc(CN(C(=O)C4CCCC4)C4CCN(Cc5ccccc5)CC4)cc3)nc2)cc1,-6%
2,CCN(CC)CCNC(=O)c1ccc(NC(=O)c2cc3c(C)nn(-c4ccc(Cl)cc4)c3s2)cc1,-2%
3,O=C1COC2(CN1CC1CCN(Cc3ccc(O)c(Cl)c3)C1)c1ccccc1-c1ccccc12 (stereo not given),1%
4,CCOC(=O)c1cn(CC)c2cc(O[C@H]3CCN(C(=O)OC(C)(C)C)C3)ccc2c1=O,-1%
5,O=C(c1ccc(OCCn2ccnc2)cc1)N1CCC(c2ccc(Br)cc2)C1 (stereo not given),-3%
6,Cn1nccc1C(=O)NCCNCc1ccc(-c2ccc(-c3nc4ccccc4[nH]3)s2)cc1,-9%
7,CN1CCN(CCCN(Cc2cccc(-c3ccc(CNCc4ccc5c(c4)OCO5)cc3)c2)C(=O)Nc2ccccc2)CC1,4%
8,Cc1cccc(S(=O)(=O)Nc2cccc(CCN3CCC(N4CCCCC4)CC3)c2)c1,-2%
9,COc1cccc(-c2nn(C)c3sc(C(=O)NCCN(C)Cc4ccccc4)cc23)c1,-3%
10,Cc1cnc(CS(=O)c2nc3ccc(C(F)(F)F)cc3[nH]2)cc1OCc1ccccc1 (stereo not given),-2%
11,Cc1cccc(CNc2nc(C)cc(N[C@@H](Cc3ccccc3)C(=O)NCCc3ccccc3)n2)c1,2%
12,CCc1ccc(CNCC(CCNc2cc(=O)c3ccccc3[nH]2)NCc2cc(Br)cc(Br)c2)o1 (stereo not given),1%
13,Cc1ccc(Cc2cnc(NCCSCc3ccc(CN(C)C)s3)[nH]c2=O)cn1,0%
14,CCCCCCOc1ccccc1C(=O)NCCOc1ccc(Cl)cc1,4%
15,Cc1cccc(Cn2c(C(N)=O)nn(-c3ccc([N+](=O)[O-])cc3C#N)c2=S)c1,2%
16,CCCN(CCC)CCCOc1ccc(C(=O)c2c(-c3ccc(OCCCN(CCC)CCC)cc3)oc3ccc(Cl)cc23)cc1,-8%
17,O=C(/C=C/c1ccc(Cl)c(Cl)c1)NCCCCCN1CCC(NC(=O)NC2CCCC2)CC1,-1%
18,CCc1[nH]nc(C(=O)NC2CCN(CC3(c4ccc(OC)cc4)CCCCC3)CC2)c1C,-1%
19,CCN1CCN(CCCNc2ccnc3cc(Cl)ccc23)CC1,2%
20,COc1nc(Nc2cccc(C)c2)nc(OC)n1,1%

row,SMILES,inhibition
1,CC(C)(C)C(Cn1ccnc1)NCc1cn[nH]c1-c1ccc(-c2ccccc2)cc1 (stereo not given),-2%
2,CN(C)c1ccc(CN2CCC(NC(=O)c3ccc(-c4ccc(N(C)C)cc4)s3)CC2)cc1,-2%
3,O=C(NCc1cccs1)[C@H](Cc1ccccc1)Nc1ccnc(NCC2CCCCC2)n1,-2%
4,CCCCCCN(CCCCCC)CCCCNc1c2ccc(Cl)cc2nc2ccc(OC)cc12,1%
5,Cc1cc2c(cc1C(F)(F)F)N(C(=O)Nc1cc(OCCN(C)C)cc(C(F)(F)F)c1)CC2,0%
6,CNCCCNc1ccnc2cc(Cl)ccc12,-1%
7,COc1ccc(C)c(Nc2ccnc(Nc3ccc(-c4cnc[nH]4)cc3)n2)c1,-1%
8,Cc1ccc(Cn2ncc(N3CCCNCC3)c(Cl)c2=O)cc1NC(=O)Nc1ccc(-c2ccccc2)cc1,1%
9,CN1CCN(c2ccnc3ccc(NC(=O)Nc4ccc(-c5ccncc5)c(C#N)c4)cc23)CC1,-3%
10,CC(C(=O)NC1CCN(c2ccnc(Nc3ccc(F)cc3)n2)C1)c1ccc(Cl)cc1 (stereo not given),-4%
11,COc1cc2nc(N(C)C)nc(Nc3ccc4c(cnn4Cc4ccccc4)c3)c2cc1OC,-4%
12,CC(C)Nc1ccc(Nc2ccnc3cc4ccccc4cc23)cc1,-3%
13,CCOC(=O)c1ccc(NC(=O)N[C@H]2CCN(CCCCCNC(=O)/C=C/c3ccc(Cl)c(Cl)c3)C2)cc1,-4%
14,COc1ccc2nc(C)cc(NN=Cc3ccc(F)cc3)c2c1,-8%
15,CCOC(=O)C1=C(C)NC2=C(C(=O)C(C(=O)OC)C(C)C2)C1c1cc(Br)c(OCC)c(OC)c1 (stereo not given),0%
16,COc1ccc2nccc([C@@H](O)CN3CCC(NC(=O)c4ccc(Oc5ccccc5)cc4)CC3)c2c1,2%
17,O=C1Nc2cccc3c2C1(CCCCN1CCC(c2c(-c4ccccc4)[nH]c4ccccc24)CC1)CCC3 (stereo not given),-1%
18,Cc1[nH]c(C)c(C2CCC(c3ccc(Cl)cc3)CC2)c(=O)c1Cl (stereo not given),-9%
19,NC(=S)Cc1ccc2c(c1)OCO2,-2%
20,CCN(CC)CCCSc1ccc(-c2ccc(SCCCN(CC)CC)cc2)cc1,-8%

# Test system: not listed separately
# Test: inhibition of 3D7 malaria parasite growth – strain 3D7 (AID 2306);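 further: 0% = DMSO wells and 100% = chloroquine plus artemisinin control wells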
# Details: P. falciparum 3D7 erythrocytic growth, LDH absorbance, 72 h; at 2 µM; stronger effect = higher value
row,SMILES,growth inhibition
1,CS(=O)(=O)c1ccc(CCNCc2ccc(-c3ccc(CN(C(=O)C4CCCC4)C4CCN(Cc5ccccc5)CC4)cc3)nc2)cc1,91% (active)
2,CCN(CC)CCNC(=O)c1ccc(NC(=O)c2cc3c(C)nn(-c4ccc(Cl)cc4)c3s2)cc1,95% (active)
3,O=C1COC2(CN1CC1CCN(Cc3ccc(O)c(Cl)c3)C1)c1ccccc1-c1ccccc12 (stereo not given),93% (active)
4,CCOC(=O)c1cn(CC)c2cc(O[C@H]3CCN(C(=O)OC(C)(C)C)C3)ccc2c1=O,98% (active)
5,O=C(c1ccc(OCCn2ccnc2)cc1)N1CCC(c2ccc(Br)cc2)C1 (stereo not given),100% (active)
6,Cn1nccc1C(=O)NCCNCc1ccc(-c2ccc(-c3nc4ccccc4[nH]3)s2)cc1,101% (active)
7,CN1CCN(CCCN(Cc2cccc(-c3ccc(CNCc4ccc5c(c4)OCO5)cc3)c2)C(=O)Nc2ccccc2)CC1,98% (active)
8,Cc1cccc(S(=O)(=O)Nc2cccc(CCN3CCC(N4CCCCC4)CC3)c2)c1,87% (active)
9,COc1cccc(-c2nn(C)c3sc(C(=O)NCCN(C)Cc4ccccc4)cc23)c1,92% (active)
10,Cc1cnc(CS(=O)c2nc3ccc(C(F)(F)F)cc3[nH]2)cc1OCc1ccccc1 (stereo not given),93% (active)
11,Cc1cccc(CNc2nc(C)cc(N[C@@H](Cc3ccccc3)C(=O)NCCc3ccccc3)n2)c1,99% (active)
12,CCc1ccc(CNCC(CCNc2cc(=O)c3ccccc3[nH]2)NCc2cc(Br)cc(Br)c2)o1 (stereo not given),100% (active)
13,Cc1ccc(Cc2cnc(NCCSCc3ccc(CN(C)C)s3)[nH]c2=O)cn1,95% (active)
14,CCCCCCOc1ccccc1C(=O)NCCOc1ccc(Cl)cc1,84% (active)
15,Cc1cccc(Cn2c(C(N)=O)nn(-c3ccc([N+](=O)[O-])cc3C#N)c2=S)c1,101% (active)
16,CCCN(CCC)CCCOc1ccc(C(=O)c2c(-c3ccc(OCCCN(CCC)CCC)cc3)oc3ccc(Cl)cc23)cc1,96% (active)
17,O=C(/C=C/c1ccc(Cl)c(Cl)c1)NCCCCCN1CCC(NC(=O)NC2CCCC2)CC1,99% (active)
18,CCc1[nH]nc(C(=O)NC2CCN(CC3(c4ccc(OC)cc4)CCCCC3)CC2)c1C,90% (active)
19,CCN1CCN(CCCNc2ccnc3cc(Cl)ccc23)CC1,101% (active)
20,COc1nc(Nc2cccc(C)c2)nc(OC)n1,94% (active)

row,SMILES,growth inhibition
1,CC(C)(C)C(Cn1ccnc1)NCc1cn[nH]c1-c1ccc(-c2ccccc2)cc1 (stereo not given),98% (active)
2,CN(C)c1ccc(CN2CCC(NC(=O)c3ccc(-c4ccc(N(C)C)cc4)s3)CC2)cc1,93% (active)
3,O=C(NCc1cccs1)[C@H](Cc1ccccc1)Nc1ccnc(NCC2CCCCC2)n1,83% (active)
4,CCCCCCN(CCCCCC)CCCCNc1c2ccc(Cl)cc2nc2ccc(OC)cc12,100% (active)
5,Cc1cc2c(cc1C(F)(F)F)N(C(=O)Nc1cc(OCCN(C)C)cc(C(F)(F)F)c1)CC2,101% (active)
6,CNCCCNc1ccnc2cc(Cl)ccc12,101% (active)
7,COc1ccc(C)c(Nc2ccnc(Nc3ccc(-c4cnc[nH]4)cc3)n2)c1,97% (active)
8,Cc1ccc(Cn2ncc(N3CCCNCC3)c(Cl)c2=O)cc1NC(=O)Nc1ccc(-c2ccccc2)cc1,101% (active)
9,CN1CCN(c2ccnc3ccc(NC(=O)Nc4ccc(-c5ccncc5)c(C#N)c4)cc23)CC1,101% (active)
10,CC(C(=O)NC1CCN(c2ccnc(Nc3ccc(F)cc3)n2)C1)c1ccc(Cl)cc1 (stereo not given),95% (active)
11,COc1cc2nc(N(C)C)nc(Nc3ccc4c(cnn4Cc4ccccc4)c3)c2cc1OC,100% (active)
12,CC(C)Nc1ccc(Nc2ccnc3cc4ccccc4cc23)cc1,100% (active)
13,CCOC(=O)c1ccc(NC(=O)N[C@H]2CCN(CCCCCNC(=O)/C=C/c3ccc(Cl)c(Cl)c3)C2)cc1,98% (active)
14,COc1ccc2nc(C)cc(NN=Cc3ccc(F)cc3)c2c1,100% (active)
15,CCOC(=O)C1=C(C)NC2=C(C(=O)C(C(=O)OC)C(C)C2)C1c1cc(Br)c(OCC)c(OC)c1 (stereo not given),101% (active)
16,COc1ccc2nccc([C@@H](O)CN3CCC(NC(=O)c4ccc(Oc5ccccc5)cc4)CC3)c2c1,82% (active)
17,O=C1Nc2cccc3c2C1(CCCCN1CCC(c2c(-c4ccccc4)[nH]c4ccccc24)CC1)CCC3 (stereo not given),84% (active)
18,Cc1[nH]c(C)c(C2CCC(c3ccc(Cl)cc3)CC2)c(=O)c1Cl (stereo not given),98% (active)
19,NC(=S)Cc1ccc2c(c1)OCO2,96% (active)
20,CCN(CC)CCCSc1ccc(-c2ccc(SCCCN(CC)CC)cc2)cc1,87% (active)
